Screening results: PubChem BioAssay, several laboratories
HSP90 inh: HSP90 refolding inhibition in rabbit reticulocyte lysate; luciferase refolding luminescence, 3 h; inhibition, % at 5.6 µM; 290,000 compounds, 0.91% hits;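 active means inhibition above the screen-wide mean plus 3 SD, computed separately per campaign, cut at about 16% in these data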;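 further: 0% = DMSO wells and 100% = 60 µM geldanamycin wells; inhibitors lower the luminescence because luciferase stays unfolded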
Mdm2 MdmX PPI: inhibitors of human Mdm2/MdmX interaction; O15151+Q00987; inhibition, % at 8 µM; SaOS-2 split-luciferase Mdm2/MdmX complementation, luminescence; 330,000 compounds, 3% hits;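 active means inhibition of at least 50% at 8 µM in the primary screen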
KKLEB tox: counter-screen for CF NF-kB inhibitors: cytotoxicity | KKLEB CF airway cells viability, ATPlite luminescence, overnight; active compounds read low; cells stimulated with P. aeruginosa culture filtrate | activity change (cytotoxicity), % at 5 µM | 360,000 compounds, 0.36% hits;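 active means corrected activity change at or below -50% at 5 µM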
CF NFkB inh: inhibitors of cystic fibrosis induced NF-kB | AID 588850 | 360,000 compounds, 0.86% hits | inhibition, % at 5 µM | KKLEB NF-kB-GFP reporter, PAF-induced, GFP fluorescence overnight;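 active means at least 50% inhibition at 5 µM, scaled per plate between neutral and stimulator controls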;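 further: PAF is a Pseudomonas aeruginosa culture filtrate used as stimulus; plate controls were PAF-stimulated DMSO wells for no effect and unstimulated DMSO wells for full effect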
LGR2 antag: Drosophila LGR2 receptor signaling inhibition. HEK293 LGR2, CRE-luciferase, bursicon-stimulated, 4 h. inhibition, % at 9.99 µM. 380,000 compounds, 0.35% hits;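 active means drop in luminescence signal, shown as inhibition above about 50% in the replicate tests, limit read from the data, passing the limit was not always enough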;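 further: agonist challenge used bursicon conditioned medium at about half maximal strength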
Peg3 prom inh: reduces Peg3 promoter-driven luciferase expression in HeLa | HeLa PEG-Prom luciferase reporter, luminescence, overnight | inhibition, % at 20 µM | 360,000 compounds, 1.7% hits;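 active means inhibition of at least 50% at 20 µM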
HSP90 confirm: confirmation of HSP90 inhibitors. shares compounds with HSP90 inh. AID 1846. rabbit reticulocyte lysate, luciferase refolding luminescence, 3 h. 2,300 compounds, 64% hits. inhibition, % at 5.9 µM; in the data active means inhibition above about 18%;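 further: 0% = vehicle wells and 100% = reference inhibitor wells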
luciferase ctr: firefly luciferase inhibition, HSP90 counter-screen. inhibition, % at 5.9 µM. 2,300 compounds, 48% hits. purified native firefly luciferase, luminescence. shares compounds with HSP90 inh;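 active means inhibition above the mean inhibition of all tested sample wells plus 3 SD, cut at about 10% in these data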;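 further: 0% = DMSO with luciferase and 100% = wells lacking luciferase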
Target sequence (P08659 whole entry, looked up): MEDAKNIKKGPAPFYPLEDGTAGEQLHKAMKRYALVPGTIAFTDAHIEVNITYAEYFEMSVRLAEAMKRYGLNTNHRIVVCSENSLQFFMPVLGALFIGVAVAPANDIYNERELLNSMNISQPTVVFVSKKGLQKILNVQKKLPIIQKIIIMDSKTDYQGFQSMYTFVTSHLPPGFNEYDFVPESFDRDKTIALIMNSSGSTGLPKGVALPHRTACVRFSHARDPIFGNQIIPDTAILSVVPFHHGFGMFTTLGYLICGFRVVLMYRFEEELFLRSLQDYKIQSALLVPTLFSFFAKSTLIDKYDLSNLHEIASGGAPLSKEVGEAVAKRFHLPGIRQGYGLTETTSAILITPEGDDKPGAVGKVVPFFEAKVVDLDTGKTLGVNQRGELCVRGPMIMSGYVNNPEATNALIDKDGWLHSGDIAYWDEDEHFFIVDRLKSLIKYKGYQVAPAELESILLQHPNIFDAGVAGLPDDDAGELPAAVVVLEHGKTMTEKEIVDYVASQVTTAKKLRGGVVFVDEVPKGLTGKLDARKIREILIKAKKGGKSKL
* = called active by the depositor. Rows were chosen to be rich in hits. Some 3.6% of all compounds tested hit in one or more screens of this group.

Screening CC(C)NC(=O)Nc1cccc2c1O[C@@H](CN(C)C(=O)Nc1ccc3c(c1)OCO3)[C@H](C)CN([C@H](C)CO)C2=O returned LGR2 antag 16.
For CCC(C)c1ccc(NC(=O)c2ccco2)cc1 (configuration not stated) the results were HSP90 inh 41*, Mdm2 MdmX PPI -69, KKLEB tox -31, CF NFkB inh 3, LGR2 antag 52*, Peg3 prom inh -58, HSP90 confirm 69* and luciferase ctr 63*.
`Fc1ccccc1Nc1nc2ccccc2o1` gave HSP90 inh 24*, Mdm2 MdmX PPI -179, KKLEB tox 0, CF NFkB inh 11, LGR2 antag -21, Peg3 prom inh -294, HSP90 confirm 41* and luciferase ctr 28*.
O=C(O)CCNC(=O)/C(=C/c1ccco1)NC(=O)c1ccco1 was read as HSP90 inh 30*, Mdm2 MdmX PPI 26, KKLEB tox 2, CF NFkB inh 12, LGR2 antag 1, Peg3 prom inh 5, HSP90 confirm 2 and luciferase ctr -2.
CN(C)CC(=O)Nc1ccc2c(c1)[C@@H]1C[C@@H](CC(=O)NCc3cc(F)ccc3F)O[C@H](CO)[C@@H]1O2 was read as LGR2 antag 17.
Screening CCOc1ccc(-c2nc(CN3CCCC(C(=O)N4CCOCC4)C3)c(C)o2)cc1 (configuration not stated) returned HSP90 inh 18*, Mdm2 MdmX PPI -16, KKLEB tox -8, CF NFkB inh 2, LGR2 antag -4, Peg3 prom inh -11, HSP90 confirm 24* and luciferase ctr -3.
For COc1ccc(NC(=O)Nc2ccc3c(c2)C(=O)N([C@@H](C)CO)C[C@H](C)[C@H](CN(C)C(=O)Nc2ccc(F)cc2)OCCCC[C@H](C)O3)cc1 the results were LGR2 antag 19.
`CCCc1ccc(-c2cc(C(=O)N3CCN(c4ccccn4)CC3)c3ccccc3n2)cc1` gave HSP90 inh 38*, Mdm2 MdmX PPI 3, KKLEB tox -76*, CF NFkB inh 12, LGR2 antag 37, Peg3 prom inh -40, HSP90 confirm 43* and luciferase ctr 12*.
`CCOc1ccc(CCN2C(=O)C(=O)N([C@@H](CC(C)C)CN3CCC[C@@H]3CN3C(=O)C(=O)NC[C@@H]3CC(C)C)C[C@@H]2Cc2ccccc2)cc1` gave KKLEB tox -5, CF NFkB inh 18, LGR2 antag 5 and Peg3 prom inh 11.
For Cc1ccccc1-c1cc2c(nn1)-c1ccccc1C2=O the results were HSP90 inh 74*, Mdm2 MdmX PPI -32, KKLEB tox -2, CF NFkB inh -12, Peg3 prom inh -81, HSP90 confirm 7 and luciferase ctr 0.
For COc1cccc(N=Nc2c(C)[nH]n(-c3ccccc3)c2=O)c1 the results were HSP90 inh 0, Mdm2 MdmX PPI -118, KKLEB tox -2, CF NFkB inh 2, LGR2 antag -37 and Peg3 prom inh -263.
`COc1cccc(NC(=O)C2CCCN2C(=O)Nc2ccccc2)c1` (configuration not stated) gave HSP90 inh -3, Mdm2 MdmX PPI 6, KKLEB tox 0, CF NFkB inh -4, LGR2 antag 20 and Peg3 prom inh 12.
`Cc1cc(C(=O)Nc2ccc(N3CCCCC3)cc2)no1` gave HSP90 inh 24*, Mdm2 MdmX PPI -29, KKLEB tox 0, CF NFkB inh -3, LGR2 antag inconclusive, Peg3 prom inh -101, HSP90 confirm 50* and luciferase ctr 36*.
For N#Cc1c(N)n(CCCN2CCOCC2)c2nc3ccccc3nc12 the results were HSP90 inh -2, Mdm2 MdmX PPI -1, KKLEB tox 3, CF NFkB inh -10 and Peg3 prom inh 2.
Oc1c(C=Nc2cccnc2)sc2ccccc12 was read as HSP90 inh 23*, Mdm2 MdmX PPI 32, KKLEB tox 4, CF NFkB inh 11, LGR2 antag -41, Peg3 prom inh -45, HSP90 confirm 16* and luciferase ctr 18*.
CC1Cc2cc(/C(O)=C3/C(=O)C(=O)N(CC4CCCO4)C3c3ccco3)ccc2O1 (configuration not stated) was read as HSP90 inh 22*, Mdm2 MdmX PPI 28, KKLEB tox 4, CF NFkB inh 4, Peg3 prom inh -103, HSP90 confirm 8 and luciferase ctr 12*.
`Cc1ccc(-c2nc3ccc(Cl)cc3n2OC(C)C(=O)O)cc1` (configuration not stated) gave HSP90 inh 62*, Mdm2 MdmX PPI -112, KKLEB tox -3, CF NFkB inh 0, Peg3 prom inh -228, HSP90 confirm -5 and luciferase ctr -23.
Screening Cc1c(NC(=O)c2ccc(NC(=O)C3CC3)cc2)cccc1C(=O)O returned HSP90 inh 24*, Mdm2 MdmX PPI 22, KKLEB tox -2, CF NFkB inh 17, LGR2 antag 19, Peg3 prom inh 24, HSP90 confirm 20* and luciferase ctr -16.
`CC1(C)Cc2nc3sc4c(SCC(=O)O)ncnc4c3cc2CO1` gave HSP90 inh 19*, Mdm2 MdmX PPI 8, KKLEB tox 3, CF NFkB inh -35, LGR2 antag 9, Peg3 prom inh 30, HSP90 confirm 31* and luciferase ctr 7.
For CN(C)c1ccc(C2Nc3cccc4cccc(c34)N2)cc1 the results were HSP90 inh 42*, Mdm2 MdmX PPI -80, KKLEB tox -2, CF NFkB inh -2, LGR2 antag -25, Peg3 prom inh -9, HSP90 confirm 37* and luciferase ctr -3.
`O=C(C[C@H]1CC[C@@H](NC(=O)c2cccc(F)c2)[C@@H](CO)O1)Nc1nccs1` gave LGR2 antag 4.
Screening CNC[C@H]1OCCCC[C@H](C)Oc2ccc(NC(=O)NC(C)C)cc2C(=O)N([C@H](C)CO)C[C@@H]1C returned LGR2 antag 7.
`O=C(Cc1ccccn1)NCC[C@@H]1CC[C@@H](NC(=O)Nc2ccc(Cl)cc2)[C@@H](CO)O1` gave LGR2 antag -1.
Screening CC1(C)C2CCC(C2)C1(C)NC(=O)CN1CCOCC1 (configuration not stated) returned HSP90 inh 28*, Mdm2 MdmX PPI 26, KKLEB tox -22, CF NFkB inh 3, Peg3 prom inh 2, HSP90 confirm 1 and luciferase ctr -4.
